An excerpt weighted towards active compounds, which were near 2.9% of everything screened.
PLC-beta3 inh: human PLC-beta3 inhibitors, primary screen, biochemical, fluorescence. 1-phosphatidylinositol 4,5-bisphosphate phosphodiesterase beta-3 (Homo sapiens), Q01970. Purified PLC-beta3, fluorogenic substrate. inhibition, % at 12.2 µM. 370,000 compounds, 0.18% hits; in the data active = inhibition above about 11%
KLK7 zymogen act: proKLK7 zymogen activators, primary screen, biochemical, fluorescence intensity. Kallikrein-7 (Homo sapiens), P49862. purified proKLK7, EDANS-DABCYL substrate fluorescence; 100% is mature enzyme control, 0% vehicle. activation, % at 7 µM. 370,000 compounds, 0.9% hits. AID 652039, 2013;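 active = activation above the mean of all tested compounds plus 3 SD, computed per campaign excluding outliers beyond control limits, cut at about 13% in these data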
PLC-gamma1 inh: PLC-gamma1 enzyme inhibitors, primary screen, biochemical, fluorescence, purified enzyme. 1-phosphatidylinositol 4,5-bisphosphate phosphodiesterase gamma-1 (Homo sapiens), P19174. fluorogenic substrate. inhibition, % at 12.2 µM. 370,000 compounds, 0.84% hits; in the data active = inhibition above about 9.5%
ADAM17 inh: ADAM17 inhibitors, primary screen, biochemical, QFRET; recombinant ADAM17, EDANS/DABCYL FRET peptide cleavage; inhibition, % at 6.95 µM; 370,000 compounds, 0.83% hits; AID 720648, 2013;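 active = inhibition above the mean of compounds lying between control limits plus 3 SD, set per campaign, cut at about 8.5% in these data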
ADAM10 inh: human ADAM10 inhibitors, primary screen, biochemical, QFRET, HTS | Disintegrin and metalloproteinase domain-containing protein 10 (Homo sapiens), O14672 | recombinant ADAM10, EDANS/DABCYL FRET peptide cleavage, 3 h | inhibition, % at 7 µM | 370,000 compounds, 0.62% hits;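 active = inhibition above a per-campaign cutoff equal to the mean of compounds falling between control-based bounds plus 3 SD, cut at about 20% in these data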
Target sequence (O14672 214-748 limits assumed): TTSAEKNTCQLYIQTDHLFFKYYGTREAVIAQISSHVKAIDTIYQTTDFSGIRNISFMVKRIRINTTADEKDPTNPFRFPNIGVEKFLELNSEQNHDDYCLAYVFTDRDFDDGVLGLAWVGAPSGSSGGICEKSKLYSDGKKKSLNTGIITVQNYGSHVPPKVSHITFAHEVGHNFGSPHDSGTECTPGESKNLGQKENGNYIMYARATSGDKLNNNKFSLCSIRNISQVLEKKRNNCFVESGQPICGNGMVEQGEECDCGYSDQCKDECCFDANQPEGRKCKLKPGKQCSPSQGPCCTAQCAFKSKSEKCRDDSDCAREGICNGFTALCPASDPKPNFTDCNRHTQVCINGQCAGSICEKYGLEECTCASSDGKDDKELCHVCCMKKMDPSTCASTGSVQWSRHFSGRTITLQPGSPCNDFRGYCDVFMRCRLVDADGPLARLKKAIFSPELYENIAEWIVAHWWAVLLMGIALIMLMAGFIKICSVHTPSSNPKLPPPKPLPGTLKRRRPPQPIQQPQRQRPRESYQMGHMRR
proKLK7 act conf: proKLK7 zymogen activators, confirmation, biochemical, fluorescence intensity, triplicate; shares compounds with KLK7 zymogen act; purified proKLK7, EDANS-DABCYL substrate fluorescence; scaled: vehicle 0, mature enzyme 100; activation, % at 7 µM; 3,200 compounds, 68% hits;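 active = activation, as change over the incubation, above the mean of all tested compounds plus 3 SD, cut at about 13% in these data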
EDANS interfere: EDANS-DABCYL substrate optical interference, artefact control for kallikrein-7 zymogen activator project, biochemical, fluorescence intensity, high throughput; shares compounds with KLK7 zymogen act; no enzyme, 4 h; solvent 0%, active enzyme control 100%; activation, % at 7 µM; 3,200 compounds, 80% hits;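 active = activation above the all-compound mean plus 3 SD, ignoring values outside control-based bounds, cut at about 4.8% in these data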;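 also: value is the 4 h activation minus the activation read at time zero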
K7 EDANS ctr: counter-screen for kallikrein-7 activators: EDANS-DABCYL interference, dose response; shares compounds with KLK7 zymogen act; EDANS-DABCYL peptide fluorescence interference, no enzyme; EC50, µM; 250 compounds, 20% hits;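 active = compounds that raise the fluorescence signal in this interference counterscreen, with EC50 at or below 10 µM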;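 also: intact quenched peptide substrate alone read at 355 nm excitation and 520 nm emission; signal is fluorescence gain from T0 to T4 after four hours at room temperature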
Large screens that a line does not name were inactive (follow-up assays come after a bar, where shown).

Nc1ccccc1-c1nc2ccccc2[nH]1	KLK7 zymogen act 69 | proKLK7 act conf inactive | EDANS interfere inactive
CCOc1cc(C2C3=C(CCCC3=O)N(CCC(=O)O)C3=C2C(=O)CCC3)ccc1OS(=O)(=O)c1ccc(C)cc1	KLK7 zymogen act 20 | proKLK7 act conf 30 | EDANS interfere 32
COc1cc2c(cc1OC)-c1cc(OCCN3CCOCC3)nc(=O)n1CC2	KLK7 zymogen act 77 | proKLK7 act conf 69 | EDANS interfere 64
CCOC(=O)C1=C(c2ccccc2)Nc2ncnn2C1c1ccc(OC)c(OC)c1OC (stereo not given)	none
C=C(C)Cn1c2ccc(NC(=O)NCC)cc2c(=O)n1C	KLK7 zymogen act 39.0 | proKLK7 act conf 52.9 | EDANS interfere 58.2
Cc1c(-c2nc3ccccc3[nH]2)cnn1C	none
COc1ccc(OC)c(/C=N/NC(=O)CC2C(=O)NN=C2C)c1 (stereo not given)	KLK7 zymogen act 77 | proKLK7 act conf 45 | EDANS interfere 39
COc1cc(OC)c(-c2nnc(-c3ccc(OC)c(OC)c3OC)o2)cc1OC	KLK7 zymogen act 13.2 | proKLK7 act conf inactive | EDANS interfere inactive
O=C(O)CCCNS(=O)(=O)c1ccccc1	none
CC1CCc2[nH]c3ccc(C(=O)O)cc3c2C1 (stereo not given)	none
O=C(O)CCCCCNS(=O)(=O)c1ccc2c3c(cccc13)C(=O)N2	KLK7 zymogen act 62.7 | proKLK7 act conf 60.9 | EDANS interfere 69.2
CN1C(=O)C2C(c3ccc(N(C)C)cc3)NN(Cc3ccccc3)C2C1=O (stereo not given)	KLK7 zymogen act 15 | proKLK7 act conf 14 | EDANS interfere 13
C[C@H]1CN([C@@H](C)CO)C(=O)c2cccc(NC(=O)C3CC3)c2O[C@H]1CN(C)C(=O)Nc1ccc2c(c1)OCO2	none
COc1ccc(-n2cc(COC(=O)NCCc3c[nH]c4ccccc34)nn2)cc1	none
CCc1cc(=O)oc2c(CNCc3ccccc3F)c(O)c(Cl)cc12	KLK7 zymogen act 36 | proKLK7 act conf 61 | EDANS interfere 66
COC[C@@H](OC(C)=O)[C@H]1OCc2ccccc2[C@@H]1/C=C/c1ccccc1	none
c1ccc(C2Nc3ccccc3-c3nc4ccccc4n32)nc1 (stereo not given)	KLK7 zymogen act 36 | proKLK7 act conf 14 | EDANS interfere 16
CCN(CC)c1ccc(NC(=O)COC(=O)CCc2cc(OC)c(OC)c(OC)c2)cc1	none
COCCn1c(SCC(=O)Nc2ccccc2OC)nc2ccccc2c1=O	none
COC(=O)C1=C(C)N(C)C(C)=C(C(=O)OC)C1c1ccsc1	none
Cc1cc(C)cc(Oc2coc3cc(OC(=O)c4cccs4)ccc3c2=O)c1	KLK7 zymogen act 14 | proKLK7 act conf 24 | EDANS interfere 17 | K7 EDANS ctr inactive
O=C(c1cccc(Oc2ccccc2)c1)N1CCC(Oc2cccnc2)CC1	none
N#Cc1ccc(/C=C2\CC3(OC(=O)c4ccc(Cl)cc4)CCCN2C3)cc1 (stereo not given)	none
Cc1cc(=O)oc2c(CN3CCCC3)c(O)c(Cl)cc12	KLK7 zymogen act 46 | proKLK7 act conf 62 | EDANS interfere 72
Cc1ccc(NC(=O)NNC(=O)CSC2CCc3ccccc32)c(C)c1 (stereo not given)	none
CCOC(=O)C1CCN(C(=O)Nc2ccc3nc(C)c(C)nc3c2)CC1	KLK7 zymogen act 23 | proKLK7 act conf 46 | EDANS interfere 53
c1cc(-c2ccsc2)n2cnnc2c1	none
Cc1cccn2c(=O)c3cc(C(=O)NCc4ccccc4)c(=N)n(CCCN4CCOCC4)c3nc12	KLK7 zymogen act 18 | proKLK7 act conf inactive | EDANS interfere inactive
CCN(CC)C(=O)[C@H]1C[C@H](CC(=O)NC(C)(C)C)C(=O)N2CCc3c([nH]c4cc(-c5ccco5)ccc34)[C@]12C	KLK7 zymogen act 109.3 | proKLK7 act conf 56.7 | EDANS interfere 64.6
CCN1C=C(C(=O)OC)C(c2cccc(C)c2)C(C(=O)OC)=C1	KLK7 zymogen act 40 | proKLK7 act conf inactive | EDANS interfere inactive
Cc1cc(NCCCN(C)C)n2c(nc3ccccc32)c1C#N	KLK7 zymogen act 72 | proKLK7 act conf 72 | EDANS interfere 69
CN(c1ccccc1)S(=O)(=O)c1cccc(NC(=O)C2=NN(c3ccccc3)C(=O)CC2)c1	KLK7 zymogen act 53 | proKLK7 act conf inactive | EDANS interfere 8.6
COC(=O)C1=CN(C(C)C)C=C(C(=O)OC)C1c1cccc(OC)c1	KLK7 zymogen act 39 | proKLK7 act conf inactive | EDANS interfere inactive
COc1ccc(OC)c(/C=N/NC(=O)CC(=O)NC2CCCCC2)c1	KLK7 zymogen act 29 | proKLK7 act conf inactive | EDANS interfere 23
CCOc1cc2[nH]c(=O)n(CCCC(=O)N(C)Cc3ccccc3)c(=O)c2cc1OCC	none
O=c1oc2c(O)cccc2cc1-c1nc2ccccc2[nH]1	KLK7 zymogen act 46 | proKLK7 act conf 75 | EDANS interfere 67
COc1ccc(C(=O)COc2cccc(NC(=O)c3ccco3)c2)cc1	none
Cc1ccc2nc3c(cc(C(=O)NCCc4ccccc4)c(=N)n3CCCN3CCOCC3)c(=O)n2c1	KLK7 zymogen act 17 | proKLK7 act conf inactive | EDANS interfere inactive
COc1ccccc1OCCCN1CCC(C(O)(c2ccccc2)c2ccccc2)CC1	none
Cc1noc(C)c1NC(=O)Nc1cccc2c1O[C@H](CN(C)S(=O)(=O)c1ccccc1)[C@@H](C)CN([C@H](C)CO)C2=O	none
COc1ccccc1N1CCN(C(c2cccs2)C(C)NC(=O)c2ccncc2)CC1 (stereo not given)	KLK7 zymogen act 296 | proKLK7 act conf inactive | EDANS interfere inactive
CCc1cc(C(=O)NNC(=O)CCN2CCN(c3ccccc3)CC2)sc1C	none
CCC1(C)Cc2ccccc2-c2nc(NCCO)[nH]c(=O)c21 (stereo not given)	KLK7 zymogen act 23 | proKLK7 act conf inactive | EDANS interfere inactive
CC(C)C1NC2(C(=O)c3ccccc3C2=O)C2C(=O)N(c3ccc(F)cc3)C(=O)C12 (stereo not given)	KLK7 zymogen act 20 | proKLK7 act conf inactive | EDANS interfere inactive
CCCCCCCCN1C(=O)[C@H](CC(=O)NCCCOCCCC)C[C@@]2(C(=O)OCC)CCCC=C12	none
CCOC(=O)N1CCN(C(=O)C[C@@H]2C(=O)N3CCCC4=C3[C@@]2(C(=O)OCC)CCC4)CC1	none
